The supplement of paper PMC3334620
Over roughly 33,000 sequences, “E-score (-0.5 to 0.5)” has its median near -0.0034; the highest 2% begin near 0.25. The entries come from a sample that favours the highest values as a whole.

The sequences below were run against T1, Yap3 (UniProt P38749) (assay: PBM E-score (8-mer binding enrichment) (E-score (-0.5 to 0.5)); higher = stronger / more preferred TF binding). Settings: protein concentration: 100 nM; construct: GST-full length.
T1 sequence: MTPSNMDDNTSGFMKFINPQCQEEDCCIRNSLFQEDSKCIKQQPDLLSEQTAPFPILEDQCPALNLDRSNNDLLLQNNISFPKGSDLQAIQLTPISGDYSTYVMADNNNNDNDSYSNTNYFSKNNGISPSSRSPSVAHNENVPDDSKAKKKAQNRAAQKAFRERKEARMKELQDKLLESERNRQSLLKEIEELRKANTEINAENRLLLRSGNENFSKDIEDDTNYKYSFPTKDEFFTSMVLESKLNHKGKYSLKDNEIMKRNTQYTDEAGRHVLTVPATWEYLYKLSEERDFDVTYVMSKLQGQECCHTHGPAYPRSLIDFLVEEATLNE
In short: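 Bound GST-tagged yeast transcription factors, applied at about 100-200 nM to double-stranded universal all-10-mer Agilent arrays, were detected with fluorescent anti-GST. Scans were normalised with masliner. A modified Wilcoxon-Mann-Whitney statistic, the E-score, was assigned to each ungapped eight-base word pooled with its reverse complement by the Universal PBM Analysis Suite.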

Sequence	PBM E-score
CATGACCC	-0.0127
GTTTACCA	0.107
TAACATAA	0.337
AAACGGTA	0.301
CCTGGATA	-0.231
ATTAATCC	0.0925
CTTTACTA	0.22
CGCTAATA	0.0177
AAATCACC	0.235
AGATTACC	0.155
CGAGCTGA	0.081
ACATGATA	0.263
CAGTAGCA	-0.0517
ACGCGTAA	0.0957
CGAATATC	0.154
CTATAATA	0.0592
GGGATTAC	0.00382
GGATATTA	0.0994
CCTAATGA	0.128
ATTGAAAT	0.263
AATTACGG	0.235
ACGATTAA	0.0578
CGAGAACC	-0.00819
CGTATTAC	0.231
ATTTTAAA	0.282

Sequence	PBM E-score
CAAATATC	0.285
ACTAAATC	0.198
ACCAATAT	0.254
GATTACTA	0.225
GTTATGTA	0.151
ATTTGATC	-0.0998
ACCACAGT	0.143
AACACGAT	0.0988
AAAGGTCG	-0.0514
ATGAAAAG	0.122
GGAGTAAC	-0.103
ATTTCGAA	0.261
CTTAGGTC	-0.0924
ACATGATC	0.115
ATAAAGAA	0.26
ATTTTTTA	0.255
AATAGTAG	0.206
AGCAAAGA	0.0203
CTTTTGCA	0.227
GTTTGTCA	0.133
CACAACTG	-0.0612
GAATATCA	0.159
AAGTTGCC	-0.0508
AAAAATTA	0.29
AGCTGAAA	-0.101

Sequence	PBM E-score
ATAGGTTA	0.0929
AAAACTAA	0.298
GCTGGCTA	-0.196
ATACAGAT	0.11
TATTACCA	0.196
CATTAATG	0.212
GCAGATCC	0.0102
CCTGTTCC	-0.0284
ATATTACA	0.226
AATTATCA	0.288
ACCAATAC	0.0412
AGGCCACA	-0.191
AGAACGAA	0.233
TTACATAA	0.416
AGGCTAGG	-0.199
ACCACTGC	-0.048
ACTACACA	0.258
GTAATAGA	0.223
GTGCAGCA	-0.204
ATTGAATC	0.0178
AGACCTGG	-0.0312
TAGATGAA	0.082
AATGAGAG	-0.0586
AGCTTGGC	-0.207
GACTGCAA	-0.0662

Sequence	PBM E-score
CCACCATC	-0.238
ATATCAAA	0.244
AAAATTTA	0.0414
ACACGTAT	0.0936
AATGAGTA	0.33
AATCAATC	0.139
ACTAAGAA	0.205
ATATTAAT	0.351
ATGTACCA	-0.0322
ATAATATA	0.307
TCGCGCCA	-0.0451
ATATGGAG	0.264
AGTATAAG	0.193
GTACGAAA	0.173
ATAATTTA	0.303
AATATTGC	0.202
GCAAAGAA	0.0916
CTTACTTA	0.113
CTTTGATA	0.189
ATTTGTTA	0.166
TATTTCCA	0.00077
ATTACCGG	-0.0144
AGAATCGG	-0.0519
